Consider 30 sequences from the supplement of paper PMC10338343.

The subject of assay [1] is MILI (PIWIL2) piRISC loaded with piRNA #1 (26 nt). As to the kind of experiment: pre-steady-state target cleavage rate (min^-1); guide: piRNA #1 5'p-UGAGGUAGUAGGUUGUAUAGUAUCCA; higher = faster piRNA-guided slicing of the target. To be noted: auxiliary factor: 500 nM mouse GTSF1. The procedure, abridged: (§1)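 Cleave-'n-Seq measured uncleaved targets by sequencing after a transcribed, DNA-blocked target RNA library […] was mixed with 1 nM active affinity-purified piRISC holding one synthetic guide, with or without 500 nM GTSF1 partner protein, at 33 °C in HEPES–potassium acetate buffer for 0–8 or 0–960 min. Counts were normalised to depth and to weakly complementary targets, three trials were pooled, and k3 was capped at 0.0001 min^-1. A burst-and-steady-state fit gave the pre-steady-state cleavage rate.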

For assay [2], the system named is EfPiwi piRISC loaded with piRNA #1 (26 nt). As to the kind of experiment: pre-steady-state target cleavage rate (min^-1); auxiliary factor: 500 nM Ephydatia muelleri Gtsf1; guide: piRNA #1 5'p-UGAGGUAGUAGGUUGUAUAGUAUCCA; MIWI and MILI are mouse PIWI proteins and EfPiwi is from a freshwater sponge; tags in brackets are library labels; higher = faster piRNA-guided slicing of the target. The procedure, abridged: as §1

± gives the standard deviation.

GGAGUGGAUACUAUACAACCUAAUACCUCA: the “pre-steady-state target cleavage rate” value came to 0.0398 ± 0.0071 in assay [1] and 0.00389 ± 0.0016 in assay [2].

With GGAGUGGAUACUAUAUCAACCUACUACCUCA, the “pre-steady-state target cleavage rate” value came out at 0.143 ± 0.013 in assay [1] and 0.0851 ± 0.03 in assay [2].

For GGAGACGAUUCUAUACUACCUACUACCUCA, the “pre-steady-state target cleavage rate” value in assay [1] is 0.213 ± 0.011; in assay [2], 0.00459 ± 0.0029.

Consider GGAGACGAAUGUAUACAACCUACUACCUCA, for which the “pre-steady-state target cleavage rate” value in assay [1] was determined as 0.124 ± 0.011; in assay [2], 0.00736 ± 0.0043.

On to GGAGAGGACACUAUACAACCUACUACCUCA, for which the results for the “pre-steady-state target cleavage rate” value in assay [1] and in assay [2] were 0.185 ± 0.016 and 0.0224 ± 0.0085, respectively.

As for GGAGACCUAACUAUACAAGCUACUACCUGA, the “pre-steady-state target cleavage rate” value stood at 0.235 ± 0.043 in assay [1] and 0.00345 ± 0.003 in assay [2].

On to GGAGACCAUACUGAUACAACCUACUACCUCA, for which the “pre-steady-state target cleavage rate” value was 0.112 ± 0.014 in assay [1] and 0.0368 ± 0.013 in assay [2].

As to GGAGACGAUACUAUACAACCUACUAACUCA, the “pre-steady-state target cleavage rate” value is 0.0612 ± 0.016 in assay [1] and 0.00467 ± 0.0021 in assay [2].

As for GGAGACCAUACUUUACAACCUACUACCUCA, the “pre-steady-state target cleavage rate” value in assay [1] turned out to be 0.168 ± 0.014; in assay [2], 0.017 ± 0.0071.

Take GGAGAGGAUUCUAUACAACGUACUACCUCA: the “pre-steady-state target cleavage rate” value turned out to be 0.028 ± 0.0028 in assay [1] and 0.00249 ± 0.0021 in assay [2].

As to GGAGACCUUAGUAUACAACCUACUACCUCA, the “pre-steady-state target cleavage rate” value in assay [1] stood at 0.0889 ± 0.0097; in assay [2] it was 0.0563 ± 0.02.

GGAGAGGAUACUAUAAAACCUACUACCUCA: the “pre-steady-state target cleavage rate” value in assay [1] is 0.181 ± 0.013; in assay [2] it was 0.00425 ± 0.0029.

With GGAGAGGAUACUUUACAACCUACUACCUGA, the “pre-steady-state target cleavage rate” value was 0.0593 ± 0.011 in assay [1] and 0.00329 ± 0.0017 in assay [2].

As to GGAGAGGAUACUAUACAACCUACAUACCUCA, the results for the “pre-steady-state target cleavage rate” value in assay [1] and in assay [2] were 0.123 ± 0.012 and 0.00353 ± 0.0021, respectively.

On to GGAGACCUUACCAUACAACCUACUACCUCA, for which the “pre-steady-state target cleavage rate” value came out at 0.134 ± 0.02 in assay [1] and 0.0112 ± 0.0056 in assay [2].

For GGAGUGCAUACUAUACAACCUUCUACCUCA, the “pre-steady-state target cleavage rate” value in assay [1] worked out at 0.00996 ± 0.002; in assay [2], 0.00467 ± 0.0029.

Take GGAGUGGCAUACUAUACAACCUACUACCUCA: the “pre-steady-state target cleavage rate” value was 0.204 ± 0.015 in assay [1] and 0.101 ± 0.029 in assay [2].

In the case of GGAGACCUAUGAUUACAACCUACUCACCUCA, the entries for the “pre-steady-state target cleavage rate” value in assay [1] and in assay [2] were 0.00473 ± 0.0023 and below 0.0001, respectively.

With GGAGACGAUACUAUACAACCUACUACCCCA, the “pre-steady-state target cleavage rate” value in assay [1] turned out to be 0.144 ± 0.025; in assay [2] it was 0.00536 ± 0.0014.

Regarding GGAGUGCAUACUAUUCAACCUACUACCUCA, the “pre-steady-state target cleavage rate” value in assay [1] amounted to 0.182 ± 0.011; in assay [2], 0.00471 ± 0.0042.

In the case of GGAGACCUAUCUAUACAACAUACUACCUCA, the “pre-steady-state target cleavage rate” value worked out at 0.0382 ± 0.0074 in assay [1] and 0.00529 ± 0.0038 in assay [2].

On to GGAGACCAUACUAUACAAACCUACUACCUCA, for which the “pre-steady-state target cleavage rate” value in assay [1] worked out at 0.0045 ± 0.003; in assay [2] it was 0.00703 ± 0.0028.

With GGAGACGAUACUAUACUACCUACUACCACA, the figures for the “pre-steady-state target cleavage rate” value in assay [1] and in assay [2] were 0.209 ± 0.016 and 0.00202 ± 0.0018, respectively.

Regarding GGAGACGAUACUAUACAAGCUACUACGUCA, the figures for the “pre-steady-state target cleavage rate” value in assay [1] and in assay [2] were 0.205 ± 0.032 and 0.00352 ± 0.0014, respectively.

As to GGAGACCUUACUAUACAACCUACUACCAUCA, the “pre-steady-state target cleavage rate” value is 0.162 ± 0.024 in assay [1] and 0.00369 ± 0.0024 in assay [2].

As to GGAGACCAUACUAUACUACCUAGUACCUCA, the “pre-steady-state target cleavage rate” value is 0.0453 ± 0.0095 in assay [1] and 0.00377 ± 0.0033 in assay [2].

For the sequence GGAGAGGAAACUUUACAACCUACUACCUCA, the “pre-steady-state target cleavage rate” value in assay [1] was found to be 0.224 ± 0.031; in assay [2], 0.0107 ± 0.0049.

Take GGAGUGGAUACUAUACAAUCUACUACCUCA: the results for the “pre-steady-state target cleavage rate” value in assay [1] and in assay [2] were 0.127 ± 0.009 and 0.105 ± 0.038, respectively.

GGAGACGAUACUAUACAUCCUACUUCCUCA: the figures for the “pre-steady-state target cleavage rate” value in assay [1] and in assay [2] were 0.157 ± 0.028 and 0.00415 ± 0.0023, respectively.

Take GGAGACCAUAGUAUACAUCCUACUACCUCA: the results for the “pre-steady-state target cleavage rate” value in assay [1] and in assay [2] were 0.19 ± 0.014 and 0.00617 ± 0.0032, respectively.
